From PubChem BioAssay
RE007 growth inh – less growth of the S. pombe RE007 Vpr strain; S. pombe RE007 Vpr strain, BacTiter-Glo ATP luminescence, 24 h; Potency, µM (top dose mostly 92.2 µM), most hits filed as inhibitors; hit rate 0.21% among 360,000; AID 651644; active = well fitted falling curve with a large enough effect; inconclusive = small, poorly fitted or top-dose-only effect; inactive = no such curve, though single readings can be large or run the other way; also: nearly all actives have a fitted effect of over 50% in size
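Fission yeast RE007 carrying one integrated HIV-1 vpr copy, seeded at OD 0.01 in PMG+AL medium with 23 nL pinned compound. Grown 24 h at 30 degrees; viability read by BacTiter-Glo luminescence after 5 min.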
LmPK inh – blocks Leishmania mexicana pyruvate kinase activity | Q27686 | purified LmPK, Kinase-Glo ATP luminescence, 1 h | Potency, µM (doses to about 57.5 µM), usual class: inhibitors | hit rate 0.37% among 290,000 | AID 1721
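In 50 mM imidazole pH 7.2 with 7 mM MgCl2, LmPK (0.1 nM) turned over PEP (0.5 mM) and ADP (0.1 mM) for 1 h at room temperature. Luciferase read-out of ATP.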
Giardia FBPA inh – inhibitors of Giardia lamblia fructose-1,6-bisphosphate aldolase. A8B2U2. purified Giardia FBPA. Potency, µM (highest dose often 59.6 µM), actives largely listed as inhibitors. hit rate 0.71% among 290,000; also: nearly all actives have a fitted effect of over 55% in size
Target sequence (A8B2U2 whole entry, looked up): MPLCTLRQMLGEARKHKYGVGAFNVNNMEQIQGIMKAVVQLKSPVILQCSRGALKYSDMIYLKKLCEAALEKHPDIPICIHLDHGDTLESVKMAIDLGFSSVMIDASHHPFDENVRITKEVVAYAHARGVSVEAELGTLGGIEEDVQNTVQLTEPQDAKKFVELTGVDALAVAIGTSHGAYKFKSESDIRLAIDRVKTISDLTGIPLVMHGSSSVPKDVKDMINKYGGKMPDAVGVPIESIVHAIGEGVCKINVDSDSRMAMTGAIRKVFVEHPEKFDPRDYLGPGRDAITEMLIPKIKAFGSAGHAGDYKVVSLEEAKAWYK
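40 nM FBPA preincubated 10 min at RT with compound (up to 57.5 uM final), then substrate plus GAPDH/TPI/NAD/arsenate coupling and diaphorase/resazurin added. Fluorescence read after 20 min at RT, 525/598 nm.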
Tb PYK inh – blocks Trypanosoma brucei pyruvate kinase | Potency, µM (titrated, usually from 76.8 µM), most hits filed as inhibitors | TbPYK enzyme, Kinase-Glo Plus ATP luminescence, 45 min | hit rate 0.12% among 410,000 | AID 624173 | Q57TT1; also: nearly all actives have a fitted effect of over 50% in size
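Readout: single end-point luminescence (Kinase-Glo Plus, 10 min). Reaction conditions were TbPYK/substrate plus 130 uM ADP, 45 min at RT, pH 7.2 TEA buffer. No-enzyme wells served as controls, and data were normalized before concentration-response fitting.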
A number is an active result; 0 = inactive; ? = inconclusive; - = no result shown; [ ] = remark or other dose. This is a sample that favours compounds with a hit; in the whole collection about 0.95% have one here. Unless noted, calls follow the shape of the dose curve; as a rule, active = well fitted curve in the direction sought with a large enough effect; inconclusive = small, poorly fitted or top-dose-only effect, or another doubt; inactive = no such curve, though single readings can be large; an effect the other way counts as inactive or inconclusive.

SMILES	RE007 growth inh	LmPK inh	Giardia FBPA inh	Tb PYK inh
Cc1nc2ccc(C(C(F)(F)F)(C(F)(F)F)C(F)(F)F)cc2[nH]1	28µM	0	0	0
COC(=O)c1nn(-c2ccc(-c3ccccc3)cc2)cc1O	0	16µM	0	0
Cc1nc(NC2CCCCC2)c2nc(-c3ccccc3)n(CCCN3CCCCC3C)c2n1 (stereo not given)	-	-	0	-
Fc1ccc(-n2c(-c3ccc4c(c3)OCO4)n[nH]c2=S)cc1Cl	0	14µM	0	4µM
c1ccc(-c2cn3c4c(sc3n2)CCCC4)cc1	25µM	14µM	0	0
COc1ccc2ccc3c(c2c1)N=C[C@]1(O3)N(C)c2ccccc2C1(C)C	0	0	8.9µM	0
O=[N+]([O-])c1ccc(CS(=O)c2ccccc2)cc1 (stereo not given)	0	-	-	0
O=C(Nc1ccc(N2CCCCC2)cc1)c1ccccn1	?	7.9µM	0	?
COc1cccc(C(=O)O/N=C(\N)c2ccccn2)c1	?	14µM	0	?
COc1ccc(N2C(=O)CC(N3CCC(c4nc5ccccc5[nH]4)CC3)C2=O)cc1 (stereo not given)	40µM	0	0	0
CCOC(=O)C1CCN(c2nc(C)cc(C)c2C#N)CC1	0	0	0	0
CC(=O)N(C1=C(Cl)C(=O)c2ccccc2C1=O)C1CCCCC1	6.3µM	2.8µM	1.6µM	0.89µM
O=C(O)/C=C/C(=O)Nc1ccc(Oc2ncnc3cc(Cl)ccc23)nc1	32µM	0	0	0
CC1CCN(C(=O)CN(CCc2ccccc2)S(C)(=O)=O)CC1	0	0	0	0
Cc1cc(OCCCn2ccnc2)ccc1C(C)C	0	0	0	0
COc1ccc(CNC(=O)Cn2c(=O)nc(-c3ccccc3)c3cc(Cl)ccc32)cc1OC	-	-	-	0
CO/N=C(/C(=O)N[C@@H]1C(=O)N2C(C(=O)O)=C(CSc3cnns3)CS[C@H]12)c1csc(N)n1	-	-	-	0
CC(C)c1ccc(/C=N/NC(=O)c2ccccn2)cc1	0	14.1µM	0	0
COc1ccc(Br)c(OC)c1C(=O)NC(=O)Nc1nc(C)cc(C)n1	0	0	20µM	0
CC1(C)Cc2c(c(-c3ccccc3)nc3sc4c(=O)[nH]c(=S)[nH]c4c23)CO1	0	0	0	0
CC(C)(C)NC(=O)[C@H]1CC[C@H]2[C@@H]3CC=C4C=C(C(=O)O)CC[C@@]4(C)[C@H]3CC[C@]12C	-	-	-	0
CCSc1nnc(NC(=O)CSc2nncc(=O)n2N)s1	0	0	0	0
CC1CCN(c2ccc(/C=N/n3nnnc3N)cc2[N+](=O)[O-])CC1	0	0	0	0
O=C(c1ccc(O)c(Br)c1)c1cc(Br)ccc1O	63µM	-	-	0
Cc1nc2sc(-c3ccccc3)cc2c(=O)n1N	?	7.1µM	0	?
SMILES	RE007 growth inh	LmPK inh	Giardia FBPA inh	Tb PYK inh
N/C(=N\OC(=O)/C=C/c1ccccc1)c1ccccn1	0	13µM	0	0
Cc1cc(N2CCOCC2)ccc1/C=C\[N+](=O)[O-]	7.9µM	0	0	0
S=c1[nH]nc(-c2ccccn2)n1/N=C/c1ccccc1	0	0	0	?
CCc1ccc(S(=O)(=O)/N=C2\C=C(Nc3ccc(C(=O)O)cc3)C(=O)c3ccccc32)cc1	0	0	0.45µM	0
CCCCCOc1ccc(C(=O)CCN2CCOCC2)cc1	18µM	0	0	0
COc1cc(C(=O)Nc2ccc(NC(=O)c3cccc(Cl)c3)nc2)cc(OC)c1OC	0	0	0	0
O=C(c1ccco1)N1CCc2ccccc21	0	0	0	0
COc1ccccc1C(C[N+](=O)[O-])c1c(N)n(C)c(=O)n(C)c1=O (stereo not given)	35µM	0	0	0
O=c1cnnc(N/N=C/c2ccc3c(c2)OCO3)[nH]1	0	0	0	0
CCOC(=O)C1CCN(C2CC(=O)N(c3ccc(OCC)cc3)C2=O)CC1 (stereo not given)	17.8µM	0	0	0
Cc1cc(-c2n[nH]c(=S)n2/N=C/c2ccc(Br)s2)n[nH]1	-	0	0	1.1µM
O=C(NNc1nc2ccc(F)cc2s1)c1cccc(F)c1	0	0	0	0
CN(C)CCNC(=O)C1CCN(c2ncnc3c2nc2n3CCCCC2)CC1	-	-	-	0
C[C@@H]1C(=O)O[C@H]2[C@H](O)[C@@]34[C@H]5CC(C(C)(C)C)[C@]36[C@H](OC(=O)[C@H]6O)O[C@]4(C(=O)O5)[C@@]12O (stereo not given in full)	-	-	0	-
OCC[n+]1c2ccccc2nc2ccc(N3CCOCC3)cc21	0	16µM	?	0
S=c1[nH]cc(-c2ccccc2)n1-c1ccccc1	0	3.16µM	0	?
Cc1cc(C(=O)COC(=O)c2ccccc2O)c(C)n1CC1CCCO1 (stereo not given)	?	-	-	0
CCOC(=O)c1cccc(NC(=O)C(CC(C)C)N2Cc3ccccc3C2=O)c1 (stereo not given)	-	-	-	0
Cc1ccc(C(=O)/C=C/Nc2ccccc2C(N)=O)o1	0	0	0	0
OCCNC(=S)NCCc1ccccc1	0	0	0	0
Cc1nnc(N/N=C\c2ccc(-c3ccccc3[N+](=O)[O-])o2)n1N	0	0	1.8µM	0
Cc1c(N=C2C=CC(=O)c3ccccc32)c(=O)n(-c2ccccc2)n1C	?	?	18µM	?
COCCn1c(=O)c(-c2ccccc2)nc2cnc(N(C)C)nc21	-	-	0	-
Cc1ccc(/C=C/c2onc(C)c2S(=O)(=O)N2CCC(C(=O)Nc3ccc(OC(F)(F)F)cc3)CC2)cc1	-	-	-	0
Clc1ccc(-c2nc3ccncc3[nH]2)cc1	40µM	14µM	0	0
SMILES	RE007 growth inh	LmPK inh	Giardia FBPA inh	Tb PYK inh
C[N+]1(C)CC(O)[C@H](C(=O)[O-])C1 (stereo not given in full)	-	-	0	-
O=C(/C(=N/N=C/c1ccc(O)c(O)c1O)c1ccccc1)c1ccccc1	0	0	?	0
O=C(NOC[C@H](O)CO)c1ccc(F)c(F)c1Nc1ccc(I)cc1F	-	-	-	0
O=C(Cc1ccc(S(=O)(=O)N2CCOCC2)s1)Nc1ccc2c(c1)CCC2	0	0	0	0
CC(C)(C)c1cc(C(=O)N/N=C/c2ccncc2)n[nH]1	0	0	-	0
COc1cc(OC)cc(-c2n[nH]c(=S)n2-c2ccc3c(c2)OCO3)c1	0	5µM	0	?
CCCn1c(NCc2ccc3c(c2)OCO3)nc2ccccc21	0	0	0	0
COc1ccc(C2c3c(n(C)c4ccccc34)C(=O)N2CC(=O)Nc2cccc(Cl)c2C)cc1 (stereo not given)	-	-	-	0[15.4 µM]
Oc1ccccc1/C=N/Nc1nn[nH]n1	0	0	?	0
COC(=O)CCC(=O)OC1(C)C(=O)C2=CN(CC(C)C)C(c3ccc(OC)cc3)=CC2=C(Br)C1=O (stereo not given)	-	0[11.5 µM]	1µM	-
CCCCCCCN(CC)CCCC(O)c1ccc(NS(C)(=O)=O)cc1 (stereo not given)	-	-	-	0
COc1cccc(OCc2nc3ccccc3[nH]2)c1	0	0	0	0
